We go through 18 compounds from PubChem BioAssay (EPA / NIEHS).

Records with an inconclusive call do not appear. Activity calls are given as the source filed them. The calls were made as follows, unless noted: active = hit-call score of the fitted dose curve at least 0.9, where 1 is the maximum; inactive = score below 0.9.

The first assay can be described thus: ACEA_ER_80hr: ACEA Biosciences xCELLigence Real-Time Cell Analysis on Estrogen Receptor Agonism for Proliferation (AID 2282667; active = hit-call score of the fitted dose curve at least 0.9, where 1 is the maximum). The note with it: T47D proliferation, impedance (xCELLigence), 80 h. Put shortly:
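Impedance readout (RT-CES) of T47D proliferation at 80 h post-dose; gain of signal vs DMSO baseline. Compounds: 8 conc, 1:4 serial, top 100 uM final, ≤0.5% DMSO; biological duplicate.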
Broadly, the AC50 is the concentration giving half of the maximal activity seen. Turning to `CCCCCCCCOC(=O)c1ccccc1C(=O)OCCCCCCCC`, the AC50 was 75.4 µM (active).
As to `CO/C=C(/C(=O)OC)c1ccccc1COc1cccc(C(F)(F)F)n1`, the AC50 was 20.2 µM (active).
Turning to `C1CC2OC2CC1C1CO1` (configuration not stated), the compound was called inactive.
Still for that read-out and setting: the same measure for `ClC1=C(Cl)[C@]2(Cl)[C@@H]3[C@@H](Cl)[C@H]4O[C@H]4[C@@H]3C1(Cl)C2(Cl)Cl`: “inactive”.
Turning to `O=S(=O)(O)C(F)(F)C(F)(F)C(F)(F)C(F)(F)C(F)(F)C(F)(F)F`, the compound was called inactive.
As for `CCOP(=S)(OCC)SCSC(C)(C)C`, the compound was called inactive.
For the compound `CC(C)C(=O)OCC(C)(C)C(OC(=O)C(C)C)C(C)C` (configuration not stated), the compound was classed as inactive.

A short description of another assay: APR_HepG2_CellCycleArrest_24hr: Apredica 24-hour HepG2 Assay for Cell Cycle Arrest (AID 2282905).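 Also: cell cycle arrest scored as ratio of 2N to 4N nuclear DNA content.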 The note with it: imaging, actives raise or lower the signal. In short, it runs like this: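 HepG2, 24 hr dosing, 10-pt 0.39–200 uM in duplicate, 0.5% DMSO. Fixed 3.7% formaldehyde, permeabilized 0.5% Triton X-100, Hoechst 33342 2 ug/mL. Imaged 20x; nuclear DNA content quantified; bidirectional fit vs DMSO.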
On to `CCCCCCCCOC(=O)c1ccccc1C(=O)OCCCCCCCC`, for which the compound was called inactive.
`CN(C)CCO`: the outcome was inactive.
On the same count and under the same terms, the same measure for `O=NN(c1ccccc1)c1ccccc1`: “inactive”.
As for `Oc1c(Cl)c(Cl)c(Cl)c(Cl)c1Cl`, the AC50 is 86.7 µM (active).
Turning to `CCCCCCOC(=O)c1ccccc1C(=O)OCCCCCC`, the call was inactive.
For `CO/C=C(/C(=O)OC)c1ccccc1COc1cccc(C(F)(F)F)n1`, the outcome was inactive.
Still for that read-out and setting: the same measure for `CCCCCCCCCc1ccc(O)cc1`: “inactive”; for `Cc1cc(-c2ccc(N)c(C)c2)ccc1N`: “inactive”.
On the same count and under the same terms, the same measure for `CC(C)(c1ccccc1)c1ccc(O)cc1`: “inactive”.
For the compound `Nc1ccc(-c2ccc(N)cc2)cc1`, the AC50 is 100 µM (active).
In the case of `c1ccc(-c2ccccc2)cc1`, the result was inactive.
Still for that read-out and setting: for `C1CC2OC2CC1C1CO1` (configuration not stated) the value was “inactive”.
On to `C=CC(=O)NCNC(=O)C=C`, for which the call was inactive.
With `ClC1=C(Cl)[C@]2(Cl)[C@@H]3[C@@H](Cl)[C@H]4O[C@H]4[C@@H]3C1(Cl)C2(Cl)Cl`, the AC50 is 80.1 µM (active).
As to `C[C@]12CCC(=O)C=C1CC[C@@H]1[C@@H]2CC[C@]2(C)C(=O)CC[C@@H]12`, the compound was classed as inactive.
